From PubChem
NALP1 inh: blocks the NALP1 inflammasome reconstituted in yeast | S. cerevisiae NALP1/ASC/caspase-1 growth, X-gal OD620, 72 h | inhibition, % at 10 µM | actives 0.61% (n = 280,000); in the data active = inhibition mostly above about 24%, no sharp cut-off; inactive = mostly below about 32%
Mot1-301 SUMO: SUMOylation pathway inhibition by Mot1-301 growth rescue; S. cerevisiae Mot1-301 growth rescue, ATP luminescence, 38.5C; percent above DMSO median, 100 means doubled; growth rescue, % at 18.8 µM; actives 1% (n = 320,000); AID 2716;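 active = every valid replicate shows activation above 250% relative to neutral control wells; inactive = the rest, any valid replicate at or below 250%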
NALP3 yeast inh: NALP3 inhibition in yeast; Yeast reconstituted NLRP3/ASC/caspase-1, beta-gal luminescence, 24 h; inhibition, % at 10 µM; actives 0.39% (n = 330,000);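 active = inhibition of 50% or more; inactive = inhibition below 50%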
PolyA inh: yeast polyadenylation inhibition. activity score, % at 12 µM. AID 1875. actives 0.02% (n = 300,000). S. cerevisiae SKY197-pL101 polyadenylation reporter, beta-gal luminescence; efflux-impaired pdr1/pdr3 knockout yeast; score 100 = 6 SD above DMSO;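 active = lowest replicate activity score at least 50, where 100 means six control SD above control mean; inconclusive = lowest score under 50 but half or more replicates reach 50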;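 note: yeast exposed to compound for 9 h at 30 °C; higher score means more reporter readthrough which indicates perturbed polyadenylation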
NALP3 confirm: NALP3 inhibition confirmation in yeast; yeast expressing human NALP3, luminescence; actives 81% (n = 1,300); inhibition, % at 10 µM; AID 435006; shares compounds with NALP3 yeast inh; in the data active = inhibition above about 48%
Casp1-ASC yeast: caspase-1-ASC yeast counter-screen hit; yeast expressing Caspase-1-ASC, luminescence counter screen; actives 66% (n = 1,000); AID 488784; inhibition, % at 10 µM; shares compounds with NALP3 yeast inh
NALP3 yeast rt: retest-confirmed inhibitor of NALP3 in yeast. actives 53% (n = 1,000). inhibition, % at 10 µM. AID 488794. shares compounds with NALP3 yeast inh. yeast expressing human NALP3, luminescence read-out
Each line names hits and unclear results; the compound was inactive in the other large screens (follow-up assays come after a bar, where shown); ! = not active in a repeat. Rows were chosen to be rich in hits. Some 1.8% of all compounds tested hit in one or more screens of this group. Cut-off read from the data, not from the text of the source, unless noted: active = inhibition above about 50%; inactive = the rest.

Brc1ccc(-c2csc(NC3=NCCCCC3)n2)cc1	NALP3 yeast inh 57.9 | NALP3 confirm 55.4 | Casp1-ASC yeast inactive | NALP3 yeast rt inactive
CC1CCCCC1NC(=O)c1ccc(S(=O)(=O)NCC2CCCO2)cc1 (stereo unspecified)	none
CC(CCC(=O)O)C1CCC2C3CCC4C[C@H](O)CCC4(C)C3CC(=O)C12C (stereo partly specified)	none
O=c1cc(CSc2ccc(Cl)cc2)nc(-c2ccccn2)[nH]1	NALP3 yeast inh 64.1 | NALP3 confirm 83.6 | Casp1-ASC yeast 97.3 | NALP3 yeast rt 91.5
O=C(O)C1CCCCC1C(=O)NCCc1ccncc1 (stereo unspecified)	none
O=C(/C=C/c1cccc([N+](=O)[O-])c1)NCCSCc1cccc(Cl)c1	NALP3 yeast inh 71 | NALP3 confirm inactive
CCc1ccc(NC(=O)c2cnn(-c3ccccc3)c2C2CCNCC2)cc1	none
CC1=C(C(=O)OC2CCCCC2)C(c2cccnc2)n2nnnc2N1 (stereo unspecified)	none
O=C(O)c1cc(Br)ccc1NN=C1CCCCC1	none
COc1ccc2c(Cl)c(C(=O)NCCCn3ccnc3)sc2c1	none
O=S(=O)(c1ccc(Cl)cc1)n1ccc2cccnc21	NALP3 yeast inh 61.5 | NALP3 confirm 61.4 | Casp1-ASC yeast 56.2 | NALP3 yeast rt inactive
Nc1nc(-c2ccc(Oc3ccccc3)cc2)cs1	NALP1 inh 98.5, NALP3 yeast inh 96.8 | NALP3 confirm 57.0 | Casp1-ASC yeast 98.8 | NALP3 yeast rt 99.4
CC1(C(=O)OCc2cc(=O)n3cc(Br)ccc3n2)CC1(Cl)Cl (stereo unspecified)	NALP3 yeast inh 64 | NALP3 confirm 72 | Casp1-ASC yeast 78 | NALP3 yeast rt 64
COC(=O)c1ccc2c(=O)n(NC(=O)C(c3ccccc3)c3ccccc3)c(=S)[nH]c2c1	none
CCOC(=O)C1=C(COCCN)NC(C)=C(C(=O)OC)C1c1ccccc1Cl (stereo unspecified)	NALP3 yeast inh 53! (no result: NALP1 inh) | NALP3 confirm 59 | Casp1-ASC yeast inactive | NALP3 yeast rt inactive
CSc1oc(-c2ccccc2)nc1S(=O)(=O)c1ccc(C)cc1	NALP3 yeast inh 53.4 | NALP3 confirm 68.2 | Casp1-ASC yeast 55.7 | NALP3 yeast rt inactive
CCC(C)c1ccccc1NC(=O)c1cc2cccc([N+](=O)[O-])c2[nH]1 (stereo unspecified)	NALP3 yeast inh 52 (no result: NALP1 inh) | NALP3 confirm inactive
COc1ccc(-c2csc(NC(=O)c3ccccc3F)c2C(=O)O)cc1	NALP3 yeast inh 81.2, PolyA inh inconclusive | NALP3 confirm 93.7 | Casp1-ASC yeast 90.6 | NALP3 yeast rt 81.3
O=C(N/C(=C/c1cccs1)C(=O)N1CCCCCC1)c1ccccc1	none
C[C@@]12CCC3[C@@](CCC4[C@@]3(C)CCC[C@@]4(C)C(=O)Nc3ccc(Cl)cc3)(CC1=O)C2 (stereo partly specified)	none (no result: NALP1 inh, PolyA inh)
N#CCc1nn(-c2ccccc2)c(N)c1C#N	none
CC(/C=N\NC(=O)Cn1cncn1)=C/c1ccc(C(C)C)cc1	none
CCc1nnc(NC(=S)Nc2ccccc2)s1	NALP3 yeast inh 54.7 | NALP3 confirm inactive
c1ccc(Sc2cccc3ccccc23)c(CNC2=NCCN2)c1	NALP1 inh 78.2, NALP3 yeast inh 73.7 | NALP3 confirm 62.9 | Casp1-ASC yeast inactive | NALP3 yeast rt 69.7
Cn1c(=O)[nH]c(=O)c2c1nc(Br)n2CCOc1ccccc1	none
COc1ccccc1CNc1ncccc1[N+](=O)[O-]	NALP3 yeast inh 50 | NALP3 confirm 48 | Casp1-ASC yeast inactive | NALP3 yeast rt inactive
Cc1ccc(Sc2ccc(NC(=O)CCl)cc2)cc1C	NALP1 inh 57.3, NALP3 yeast inh 66.4 | NALP3 confirm 76.4 | Casp1-ASC yeast 61.9 | NALP3 yeast rt 66.2
CC1=CCC(C(C)(C)NC(=O)c2ccccc2)C/C1=N\O (stereo unspecified)	none (no result: NALP1 inh)
Cc1c(C)c2cccnc2c2ncccc12	NALP3 yeast inh 78.3 (no result: NALP1 inh, PolyA inh) | NALP3 confirm 85.9 | Casp1-ASC yeast 96.3 | NALP3 yeast rt 85.7
CCc1cccc(NC(=S)N2CCC(c3ccccc3)C2)c1 (stereo unspecified)	NALP3 yeast inh 52 | NALP3 confirm 56 | Casp1-ASC yeast 62 | NALP3 yeast rt inactive
O=C(NNc1cccc(Cl)n1)c1ccccc1CC[N+](=O)[O-]	none
CSc1nc2ccc(S(=O)(=O)N3CCCC3)cc2s1	NALP3 yeast inh 84.6 | NALP3 confirm 86.1 | Casp1-ASC yeast 86.2 | NALP3 yeast rt 80.4
CCCN1CCN(C(=O)c2ccc3nc(CC)c(CC)nc3c2)CC1	none
Cc1ccc(C(C[N+](=O)[O-])c2c(N)n(C)c(=O)n(C)c2=O)cc1 (stereo unspecified)	NALP1 inh active, NALP3 yeast inh 70 | NALP3 confirm 64 | Casp1-ASC yeast 78 | NALP3 yeast rt 53
CCOC(=O)c1nc(C)nc(Sc2n[nH]c(-c3cc(Cl)cc(Cl)c3)n2)c1C	NALP3 yeast inh 51 (no result: NALP1 inh) | NALP3 confirm inactive
O=[N+]([O-])c1cc(Br)c(O)c(/C=N/Nc2nnnn2-c2cccc3ccccc23)c1	NALP3 yeast inh 52.4 | NALP3 confirm 47.2
CC(C)Cn1c2ccccc2c2cc(C(=O)O)ccc21	none | NALP3 confirm inactive
COc1ccc2nc(C)cc(SCC(=O)Nc3c(C)cc(C)cc3C)c2c1	none
CCOc1ccc2nc(N3CCCC(C(=O)NC4CCCC4)C3)sc2c1 (stereo unspecified)	none
Cc1ccc(NC(=O)Cn2ncn3c(cc4ccccc43)c2=O)cc1F	none
COc1ccccc1NC(=O)COc1cccnc1[N+](=O)[O-]	NALP3 yeast inh 51 (no result: NALP1 inh, PolyA inh) | NALP3 confirm 67 | Casp1-ASC yeast 75 | NALP3 yeast rt 62
CCOc1ccccc1NC(=O)COc1cccnc1[N+](=O)[O-]	NALP3 yeast inh 59 (no result: NALP1 inh, PolyA inh) | NALP3 confirm 74
NNC(=O)c1c(O)c2cccc3c2n(c1=O)CCC3	NALP3 yeast inh 62 | NALP3 confirm 76 | Casp1-ASC yeast 52 | NALP3 yeast rt 52
CCOC(=O)C1CCCN(C(=O)/C=C/c2cccc([N+](=O)[O-])c2)C1 (stereo unspecified)	none
CO[C@H]1C=CO[C@@]2(C)Oc3c(C)c(O)c4c(O)c(c5c(nc6cc(C)ccn65)c4c3C2=O)NC(=O)C(C)=CC=C[C@H](C)[C@H](O)[C@@H](C)[C@@H](O)[C@@H](C)[C@H](OC(C)=O)[C@@H]1C	none (no result: Mot1-301 SUMO)
Cc1cccc(C(=O)O/N=C(\N)Cc2cccc3ccccc23)c1	NALP3 yeast inh 52.8 | NALP3 confirm 65.0 | Casp1-ASC yeast inactive | NALP3 yeast rt 63.6
Cc1ccccc1-c1nc(CN2CCC(C(=O)NCCCN3CCCC3)CC2)c(C)o1	none (no result: NALP1 inh)
Cn1c(N)c(C(C[N+](=O)[O-])c2ccccc2Cl)c(=O)n(C)c1=O (stereo unspecified)	none (no result: NALP1 inh)
Fc1cccc(/C=N/Nc2nncc3ccccc23)c1	NALP3 yeast inh 57 | NALP3 confirm 63 | Casp1-ASC yeast inactive | NALP3 yeast rt inactive
COc1ccc(NC(=S)N(CCCOC(C)C)C2CCN(C(C)=O)CC2)cc1Cl	none
O=c1[nH]c(=O)n([C@H]2C[C@H](O)[C@@H](CO)O2)cc1Br	none (no result: NALP1 inh, PolyA inh)
O=c1c(Cl)c(O)c2cccc3c4ccccc4n1c23	none
CC(C)(C)OC(=O)N[C@@H](Cc1ccccc1)C(=O)NCC1CCC(C(=O)N[C@@H](CC(=O)O)C(=O)O)CC1 (stereo partly specified)	none
CCCCCCCCCCCCCCCC[n+]1ccc(/C=N/O)cc1	NALP1 inh 50, NALP3 yeast inh 56 (no result: PolyA inh) | NALP3 confirm inactive
COc1cc2c(cc1OC)C(c1ccccc1O)NCC2 (stereo unspecified)	none (no result: NALP1 inh)
CCOc1ccc2nc(NS(=O)(=O)c3ccc(NC(C)=O)cc3)sc2c1	none
